Screening data (PubChem)
In the library only some 2.6% were active in any assay of this set; here they are far more common.
HepG2 viability – kills HepG2 cells in TGF-b inhibitor counter-screen | HepG2 CAGA-GFP viability, ATP luminescence, 18 h | Potency, µM (series often up to 46.1 µM), inactives show at the top dose activity change, negative = cytotoxicity, usual class: cytotoxic | hit rate 0.76% among 410,000 | AID 588856; further: potency means the concentration at half of the fitted maximal effect
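HepG2 CAGA-GFP cells (1000/well, DMEM with 1% FBS) received compound, then TGF-beta at 500 pg/mL final, and were incubated 18 hours at 37 degrees C. Viability was read by CellTiter-Glo luminescence. Media-only wells were set as complete cell-killing and DMSO as no toxicity.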
ATXN viability – viability counter-screen for ATXN expression inhibitors; S2 cells (HEK-293 line with an ATXN2-luciferase reporter) viability, CellTiter-Fluor protease fluorescence, 24 h; Potency, µM (top dose mostly 56.7 µM), hits mostly cytotoxic; hit rate 0.49% among 400,000; AID 651635; further: potency means the concentration at half of the fitted maximal effect; nearly all actives have a fitted effect of over 40% in size
TGFb SMAD3 inh – inhibitors of TGF-b signaling. HepG2 CAGA-GFP TGF-b/SMAD3 reporter, GFP fluorescence, 18 h; TGF-beta stimulated, 500 pg/mL final. Potency, µM (titrated, usually from 46.1 µM), without a hit: at the top dose activity, negative = inhibition, hits mostly inhibitors. hit rate 1.2% among 410,000. AID 588855; further: potency means the concentration at half of the fitted maximal effect; on the % scale 0 is the no-effect control and ±100 the full control effect; nearly all actives have a fitted effect of over 65% in size
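Per well, imaged GFP fluorescence of HEPG2 CAGA-GFP cells gives the signal; cells get compound, then TGF-beta (500 pg/mL final), 18 h at 37 degrees C; %Activity versus -TGF-beta and +DMSO controls.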
ATXN2 expr inh – reduces ATXN2 reporter expression in HEK-293 cells. HEK-293 ATXN2-luciferase reporter, luminescence, 24 h. Potency, µM (titrated, usually from 57 µM), for the others: top-dose activity change, negative = inhibition, most hits filed as inhibitors. hit rate 0.72% among 360,000; further: potency means the concentration at half of the fitted maximal effect; on the % scale 0 is the no-effect control and ±100 the full control effect; nearly all actives have a fitted effect of over 55% in size
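ATXN2-luciferase reporter cells (luciferase flanked by upstream and downstream ATXN2 gene portions) were treated 24 h at 37 °C with compounds at up to 57 uM. SteadyGlo luminescence gave expression; GF-AFC fluorescence gave viability.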
uPA generation – inhibitors of cell surface uPA generation; cell surface uPA generation assay, qHTS; Potency, µM (series often up to 38.3 µM), without a hit: at the top dose activity change, negative = inhibition, hits mostly inhibitors; hit rate 0.31% among 330,000; AID 540303; active means well fitted inhibition curve with a large enough effect; inconclusive means small, poorly fitted or top-dose-only effect; inactive means no such curve, though single readings can be large or run the other way; tested in mouse RAW 264.7 cells; further: potency means the concentration at half of the fitted maximal effect; on the % scale 0 is the no-effect control and ±100 the full control effect; nearly all actives have a fitted effect of over 55% in size
Giardia kill – kills Giardia lamblia; Giardia lamblia trophozoite viability; activity change, % at 7.66 µM, hits read low; hit rate 0.15% among 340,000; AID 540267; in the data active means activity change below about -80%; inconclusive means between about -30% and that limit;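 further: parasites exposed to compound for two days anaerobically before the ATP read; on the % scale 0 is the no-effect control and ±100 the full control effect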
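Trophozoite viability was measured as ATP-dependent luminescence, read 15-30 min after reagent addition. Before that, parasites at 100 cells/well were exposed to compounds for 48 h, anaerobically, at 37 deg C.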
Numbers without * were called inactive; i = inactive; ? = inconclusive; . = no result shown; ! = repeats disagree. Unless noted, the call rests on the fitted dose curve; in most records, active means well fitted curve in the direction sought with a large enough effect; inconclusive means small, poorly fitted or top-dose-only effect, or another doubt; inactive means no such curve, though single readings can be large; an effect the other way counts as inactive or inconclusive.

SMILES | HepG2 viability | ATXN viability | TGFb SMAD3 inh | ATXN2 expr inh | uPA generation | Giardia kill
COc1ccc(CCN(C)C(=O)c2cccc(S(=O)(=O)N3CCN(c4ccc(F)cc4)CC3)c2)cc1OC | -39% | ? | 11µM* | . | ? | 28
c1ccc(CCNc2ncnc3scc(C4COc5ccccc5O4)c23)cc1 (stereo not drawn) | -47% | i | 16µM* | -27% | -5% | 0
COc1ccc(C(CCN(Cc2ccc(OC)c(OC)c2)C(C)=O)c2ccccc2)cc1 (stereo not drawn) | -24% | ? | -8% | . | -19% | -1
COc1ccc(Nc2oc(COc3ccccc3F)nc2C#N)cc1 | -27% | 35µM* | -2% | ? | -16% | -10
CCOC(=O)C1CCN(S(=O)(=O)c2ccc3c(c2)CC(C)N3C(=O)C2CCC2)CC1 (stereo not drawn) | 1% | i | -1% | . | -18% | 31
CC(C)(C)c1ccc(C(=O)Nc2cccc(S(=O)(=O)NC3=NCCC3)c2)cc1 | -36% | i | -27% | -29% | 4µM* | ?
NC(=S)N/N=C/c1c[nH]c2ccccc12 | -11% | i | -17% | . | 10% | 8
C=CCn1c(SC(F)F)nc2scc(-c3ccco3)c2c1=O | -17% | i | 10µM* | 53% | -8% | 9
C/C(=N\NC(=O)c1cc(C)nc2ccccc12)c1ccncc1 | -5% | i | 0% | -6% | -15% | -6
Nc1cccc(Nc2nc(OC(C(F)(F)F)C(F)(F)F)nc(OC(C(F)(F)F)C(F)(F)F)n2)c1 | 11µM* | i | ? | -25% | -8% | -8
O=C1/C(=C\c2cccc([N+](=O)[O-])c2O)SC(=S)N1Cc1ccccc1 | -42% | ? | 10µM* | ? | -15% | -27
Cc1ncc2c(c1CNC(=O)/C=C/c1cccs1)CCN(C(=O)c1c(C)noc1C)C2 | . | i | . | . | . | .
O=C(Nc1ccccc1NC(=O)NC1CCCCC1)NC1CCCCC1 | -11% | ? | -18% | 20µM* | . | -4
Cc1ccc(Cl)cc1NC(=O)N1CCN(C)c2ncccc21 | -42% | i | ? | -1% | . | .
Nn1c(-c2ccc(F)cc2)nc2ccccc2c1=O | 0% | i | -4% | 5% | 10% | -5
CC(C)[C@H](O)C(=O)N[C@@H](C)C(=O)N[C@@H]1C(=O)N(C)CCc2ccccc21 | . | . | . | 23% | . | .
Nc1c(N(CCC2=CCCCC2)C(=O)COc2ccc(F)cc2)c(=O)[nH]c(=O)n1Cc1ccccc1 | 8.9µM* | . | 7.9µM* | ? | ? | -24
COc1ccc(CNC(=S)Nc2cc(C)cc(C)c2)cc1 | -50% | i | -9% | -11% | -3% | -7
CCn1nc(C)cc1C(=O)N1CCC2(CC1)c1ccccc1[C@@H](NC(=O)c1cccnc1)[C@@H]2O | . | i | . | . | . | .
CCN(CC)CCC(c1ccc2c(c1)OCO2)c1c(OC)cc(OC)c2c(C)cc(=O)oc12 (stereo not drawn) | -14% | . | -8% | . | . | 26
COc1ccc(OC)c(NC(=O)c2c(NCc3cccs3)sc3c2CCCCC3)c1 | 0% | i | -26% | -7% | . | .
NCCCn1c(C(=O)c2ccc(Cl)cc2)c2ccc(C(F)(F)F)cc2[n+]1[O-] | -46% | i | 18% | 5% | -6% | ?
O=C(Nc1ccc([N+](=O)[O-])cc1Cl)c1ccccc1O | -35% | . | ? | . | . | -19
Cc1cc(C(=O)CSc2nc3ccccc3[nH]2)c(C)n1CC1CCCO1 (stereo not drawn) | -2% | 18µM* | ? | ? | -10% | -14
Cn1cc(CN2CCC(C(=O)Nc3cccc(-c4cccc(F)c4)c3)CC2)cn1 | -58% | i | 11µM* | -23% | ? | 22
SMILES | HepG2 viability | ATXN viability | TGFb SMAD3 inh | ATXN2 expr inh | uPA generation | Giardia kill
Cc1c(C(=O)NC(C)(C)CO)sc2ncnc(NCCN(C)C)c12 | . | i | . | . | . | .
COc1cccc(CNC(=O)CN(c2ccc(C(C)C)cc2)S(=O)(=O)c2c(C)n[nH]c2C)c1 | -3% | ? | 16µM* | ? | . | .
OC(C#Cc1ccccn1)c1cccs1 (stereo not drawn) | 10µM* | ? | 16µM* | ? | -7% | -21
COc1cccc2c1C(=N)c1c(O)c3c(c(O)c1C2=O)CC(O)(C(C)=O)CC3OC1CC(N)C(O)C(C)O1 (stereo not drawn) | -57% | ? | 7.1µM* | 1.2µM* | -13% | -3
NC(=O)c1cccc(Nc2nc(C(N)Cc3ccc(C(F)(F)F)cc3)cs2)n1 (stereo not drawn) | -103% | ? | ? | 28µM* | . | .
COc1cccc(CCNc2ncnc3sc(C(=O)N4CCN(C)CC4)c(C)c23)c1 | . | i | . | . | . | .
COc1ccc(C(=O)Nc2ccc3ccccc3n2)c(OC)c1OC | -25% | i | -10% | -64% | 2.8µM* | ?
CC1CCN(S(=O)(=O)c2cc(C(=O)Nc3ccc(Br)cc3F)n(C)c2)CC1 | -30% | i | 11µM* | -15% | . | .
Oc1ccccc1N=Cc1c(O)ccc2oc3c(c12)CCCC3 | -121% | ? | 13µM* | . | 4.5µM* | 14
COc1cccc(/C=N/NC(=O)c2ccc(=O)n(C)c2)c1O | 4% | . | -1% | 15µM* | -3% | -5
Cc1noc(/C=C/c2ccco2)c1S(=O)(=O)N1CCC(C(=O)Nc2ccc(F)c(Cl)c2)CC1 | -10% | . | 2.5µM* | . | . | .
COc1ccc(C(=O)NNc2ccccc2)cc1 | 0% | i | -12% | -1% | 3% | 4
CC1CCN(S(=O)(=O)c2ccc(Cl)cc2)CC1 | 0% | i | -2% | -1% | . | -4
COc1cc(SC)ccc1C(=O)Nc1c(C)cccc1C | -2% | i | 0% | -6% | 2% | -3
O=C(COC(=O)/C=C/c1cccc(F)c1)NC1CCCCCC1 | -5% | i | ? | -8% | 10% | -11
Cc1ccc(CCNC(=O)c2oc(=O)c3ccccc3c2-c2ccc(C)cc2)cc1 | -35% | i | ? | -17% | . | .
CCCCC(=O)OCC(=O)C1(O)Cc2c(O)c3c(c(O)c2C(OC2CC(NC(=O)C(F)(F)F)C(O)C(C)O2)C1)C(=O)c1c(OC)cccc1C3=O (stereo not drawn) | -42% | 3.5µM* | ? | 2.5µM* | -10% | -11
O=C(Nc1ccc(C(F)(F)F)cc1)c1cc(S(=O)(=O)NC2CCCCC2)ccc1F | -103% | ? | 13µM* | ? | . | .
